{"source": "PubChem BioAssay (NCATS)", "note": "Inconclusive results are not listed. A number with no mark means an inactive call. Active and inactive are the calls of the source. The call rests on the fitted dose curve; in most records, active means well fitted cell-killing curve with a large enough effect; inconclusive means small, poorly fitted or top-dose-only effect; inactive means no such curve, though single readings can be large or run the other way. Numbered stars: 1 amine (or outer) side, 2 acyl side, 3 side chain; on linkers, the order of the positions; unused ones are H or OH. Bridge positions count the residues as written; N and C are the ends. Square brackets hold non-standard residues; d marks the D form. Peptide text beside a SMILES is read from it. I, II: the chains in the order shown. Actinocin(9to1) = Cc1c2oc3c(C)ccc(C(=O)[*:1])c3nc-2c(C(=O)[*:2])c(N)c1=O; NMeV = CN[C@H](C(=O)O)C(C)C; Sar = CNCC(=O)O", "data": [{"assay": "qHTS of pediatric cancer cell lines to identify multiple opportunities for drug repurposing: Confirmatory screen for U-2 OS cells (AID 1347122); further: nearly all actives have a fitted effect of over 65% in size; further: potency means the concentration at half of the fitted maximal effect", "conditions": "U-2 OS osteosarcoma cell viability; series mostly up to 45.9 µM; activity change, negative = cytotoxicity: at the top concentration", "from_the_text": "Drug repurposing or repositioning has been offered as a strategy for drug development in oncology programs. This approach has special potential for childhood cancers and other rare or orphan diseases, where the expected return on new drug development has been a disincentive to pharmaceuticals.\nIn this project we exploit the poly-pharmacology of drugs to discover new indications via phenotypic screening of a panel of 19 well-characterized cell lines derived from solid tumors seen in children and adolescents. The goal is to identify approved drugs with previously unrecognized anticancer properties that has the potential to reveal new mechanisms and biological processes involved in carcinogenesis or drug resistance. We employed a titration-based paradigm (quantitative high-throughput screening or qHTS), where all compounds were tested at multiple concentrations for their effect on cell viability. Concentration-response curves (CRCs) were derived directly from the primary screen, and both potency and efficacy values were used to identify compounds with robust bioactivity profiles. We screened the NIH Chemical Genomics Center (NCGC) Pharmaceutical Collection (NPC) and Mechanism Interrogation Plate (MIPE) small molecule collections of approved and investigational compounds against these cell lines; and measured metabolically active cells after 48 hours of compound treatment as a proxy for cell viability.\nAssay Submitter: Nathalia J. Martinez, National Center for Advancing Translational Sciences, National Institutes of Health, Rockville, MD, USA; email: natalia.martinez@nih.gov\n[1] Shen, M et al. Quantitative high-throughput phenotypic screening of pediatric cancer cell lines identifies multiple opportunities for drug repurposing. Oncotarget 2017 Dec 19;9(4):4758-4772. PMID 29435139.\nThe cells were obtained from University of North Carolina (UNC), Pediatric Preclinical Testing Program (PPT), and Coriell Institute (CI).\nqHTS cell viability assay:\nCells were assayed in growth media at a density of 500-1,000 cells/well. Five microliters of cells were dispensed into 1,536-well, white, solid-bottom, TC-treated plates (Greiner Bio One) using a multidrop dispenser and incubated at 37 degrees C, 5% CO2, under a humidified atmosphere for 5 hours. Twenty-three nanoliters of compounds and controls (neutral control DMSO or positive control bortezomib at final concentration of 2.3 µM) were subsequently transferred by Kalypsys pintool. For primary screens, the MIPE collection was tested at 11-point dilutions (final concentrations range from 0.78 nM to 46 µM) and the NPC collection at 8-point dilutions (final concentrations range from 0.59 nM to 46 µM). Compounds tested in follow-up screens were assayed at 11-point dilutions. Cells were incubated for 48 hours, followed by addition of 3 µL of CellTiter-Glo (Promega). After a 15 min incubation at room temperature, samples were analyzed for luminescence intensity using a ViewLux High-throughput CCD imager equipped with clear filters.", "units": {"activity change, negative = cytotoxicity": "%"}, "values": [{"compound": "Oc1ccc(O)cc1", "activity change, negative = cytotoxicity": 7.61}, {"compound": "C[C@]12CCC(=O)C=C1CC[C@H]1[C@@H]3CC[C@](O)(C(=O)CO)[C@@]3(C)C[C@H](O)[C@@]12F", "activity change, negative = cytotoxicity": 11.4}, {"compound": "C[C@@H]1C[C@H]2[C@@H]3C[C@H](F)C4=CC(=O)C(Cl)=C[C@]4(C)[C@@]3(F)[C@@H](O)C[C@]2(C)[C@@]1(O)C(=O)CO", "activity change, negative = cytotoxicity": -1.22}, {"compound": "NC(=O)CC[C@@H]1NC(=O)[C@H](Cc2ccccc2)NC(=O)[C@H](Cc2ccc(O)cc2)NC(=O)CCSSC[C@@H](C(=O)N2CCC[C@H]2C(=O)N[C@@H](CCCN=C(N)N)C(=O)NCC(N)=O)NC(=O)[C@H](CC(N)=O)NC1=O", "activity change, negative = cytotoxicity": 32.1}, {"compound": "COc1c(C)c2c(c(O)c1C/C=C(\\C)CCC(=O)O)C(=O)OC2", "Potency": "1850 nM (active)"}, {"compound": "CC(=O)[C@H]1CC[C@H]2[C@@H]3C[C@H](C)C4=CC(=O)CC[C@]4(C)[C@H]3[C@@H](O)C[C@]12C", "Potency": "329 nM (active)"}, {"compound": "CC1(C)O[C@@H]2C[C@H]3[C@@H]4CCC5=CC(=O)CC[C@]5(C)[C@@]4(F)[C@@H](O)C[C@]3(C)[C@]2(C(=O)CCl)O1", "activity change, negative = cytotoxicity": -22.7}, {"compound": "O=C(CCCN1CCC(O)(c2ccc(Br)cc2)CC1)c1ccc(F)cc1", "activity change, negative = cytotoxicity": -20.1}, {"compound": "C[C@@H]1CN(CCCn2c3ccccc3c3ccccc32)C[C@H](C)N1", "activity change, negative = cytotoxicity": -11.5}, {"compound": "CC(C)(C(=O)c1cccnc1)c1cccnc1", "activity change, negative = cytotoxicity": 11.3}, {"compound": "CN(C)/N=N/c1nc[nH]c1C(N)=O", "activity change, negative = cytotoxicity": -19.1}, {"compound": "CC(=O)OCC(=O)[C@@]12OC(C)(C)O[C@@H]1C[C@H]1[C@@H]3C[C@H](F)C4=CC(=O)C=C[C@]4(C)[C@@]3(F)[C@@H](O)C[C@@]12C", "activity change, negative = cytotoxicity": 1.24}, {"compound": "CN(C)C(=S)SC(=S)N(C)C", "activity change, negative = cytotoxicity": 1.22}, {"compound": "CCCC(=O)O[C@]1(C(=O)CO)CC[C@H]2[C@@H]3CCC4=CC(=O)CC[C@]4(C)[C@H]3[C@@H](O)C[C@@]21C", "activity change, negative = cytotoxicity": 0.519}, {"compound": "CCCCC(CC)CN=C(N)NC(N)=NCCCCCCN=C(N)NC(N)=NCC(CC)CCCC", "note": "(configuration not stated)", "Potency": "4650 nM (active)"}, {"compound": "CC1(C)O[C@@H]2C[C@H]3[C@@H]4C[C@H](F)C5=CC(=O)CC[C@]5(C)[C@H]4[C@@H](O)C[C@]3(C)[C@]2(C(=O)CO)O1", "activity change, negative = cytotoxicity": 3.15}, {"compound": "CCC(C(=O)OCCN(CC)CC)c1ccccc1", "note": "(configuration not stated)", "activity change, negative = cytotoxicity": -65.5}, {"compound": "C[C@H]1C[C@H]2[C@@H]3CCC4=CC(=O)C=C[C@]4(C)[C@@]3(Cl)[C@@H](O)C[C@]2(C)[C@@]1(O)C(=O)CO", "activity change, negative = cytotoxicity": -22.5}, {"compound": "NC(CO)(CO)CO", "activity change, negative = cytotoxicity": 8.95}, {"compound": "CC(=O)Oc1ccc(C(c2ccc(OC(C)=O)cc2)c2ccccn2)cc1", "activity change, negative = cytotoxicity": -6.75}, {"compound": "C[C@]12C=CC(=O)C=C1[C@@H](F)C[C@@H]1[C@@H]2[C@@H](O)C[C@@]2(C)[C@H]1CC[C@]2(O)C(=O)CO", "activity change, negative = cytotoxicity": 28.5}, {"compound": "CC(=O)OCC(=O)[C@@]1(O)[C@H](C)C[C@H]2[C@@H]3CCC4=CC(=O)C=C[C@]4(C)[C@@]3(F)[C@@H](O)C[C@@]21C", "Potency": "20800 nM (active)"}, {"compound": "Cc1c2oc3c(C)ccc(C(=O)N[C@@H]4C(=O)N[C@H](C(C)C)C(=O)N5CCC[C@H]5C(=O)N(C)CC(=O)N(C)[C@@H](C(C)C)C(=O)O[C@@H]4C)c3nc-2c(C(=O)N[C@@H]2C(=O)N[C@H](C(C)C)C(=O)N3CCC[C@H]3C(=O)N(C)CC(=O)N(C)[C@@H](C(C)C)C(=O)O[C@@H]2C)c(N)c1=O", "note": "(I: T[dV]P[Sar][NMeV] / II: T[dV]P[Sar][NMeV]; ester I:1-I:C, II:1-II:C; linker I:N-II:N via Actinocin(9to1))", "Potency": "369 nM (active)"}, {"compound": "CCOc1ccc2nc3cc(N)ccc3c(N)c2c1", "Potency": "585 nM (active)"}, {"compound": "CC(=O)OCC(=O)[C@@]1(OC(C)=O)[C@@H](C)C[C@H]2[C@@H]3C[C@H](F)C4=CC(=O)C=C[C@]4(C)[C@@]3(F)[C@@H](O)C[C@@]21C", "activity change, negative = cytotoxicity": -18.3}, {"compound": "CC(=O)OCC(=O)[C@@]1(O)CC[C@H]2[C@@H]3CCC4=CC(=O)C=C[C@]4(C)[C@H]3[C@@H](O)C[C@@]21C", "activity change, negative = cytotoxicity": 17.4}, {"compound": "CC(=O)OCC(=O)[C@@]12N=C(C)O[C@@H]1C[C@H]1[C@@H]3CCC4=CC(=O)C=C[C@]4(C)[C@H]3[C@@H](O)C[C@@]12C", "activity change, negative = cytotoxicity": -8.69}, {"compound": "C[C@@H]1C[C@H]2[C@@H]3CCC4=CC(=O)C=C[C@]4(C)[C@@]3(F)[C@@H](O)C[C@]2(C)[C@H]1C(=O)CO", "activity change, negative = cytotoxicity": 5.71}, {"compound": "C[C@]12C=CC(=O)C=C1CC[C@@H]1[C@@H]2[C@@H](O)C[C@@]2(C)[C@H]1CC[C@]2(O)C(=O)CO", "activity change, negative = cytotoxicity": 16.4}, {"compound": "COCc1c(C(C)C)nc(C(C)C)c(/C=C/[C@@H](O)C[C@@H](O)CC(=O)O)c1-c1ccc(F)cc1", "Potency": "261 nM (active)"}, {"compound": "CCCCCCC[N+](CC)(CC)CCCCc1ccc(Cl)cc1", "activity change, negative = cytotoxicity": -77.8}, {"compound": "C[n+]1c2cc(N)ccc2cc2ccc(N)cc21", "note": "(tested in a mixture with another compound)", "Potency": "16500 nM (active)"}]}]}
